From PubChem
TDP1 cell noCPT – qHTS for Inhibitors of human tyrosyl-DNA phosphodiesterase 1 (TDP1): qHTS in cells in absence of CPT; Potency, µM (titrated, usually from 46.2 µM), most hits filed as inhibitors; AID 686978, 2013; DT40 Tdp1-/- hTDP1 cells, no CPT, ATP luminescence, 48 h; 15% of 420,000 active; further: nearly all actives have a fitted effect of over 55% in size
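Chicken DT40 Tdp1-/- cells complemented with human TDP1, screened without camptothecin (DMSO vehicle only), 400 cells/well. Compounds pin-transferred, cells incubated at 37 °C for at least 48 hr. Growth read as ATP-dependent luminescence (CellTiter-Glo, 30 min at RT).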
RORg inh – inhibitors of mouse ROR gamma transcriptional activity | P51450 | Drosophila S2 Gal4-RORgamma UAS-luciferase reporter, 20 h | Potency, µM (doses to about 53.6 µM), actives largely listed as inhibitors | 5.4% of 310,000 active | AID 2551; further: nearly all actives have a fitted effect of over 60% in size
Target sequence (P51450 whole entry, looked up, the tested form may be a part): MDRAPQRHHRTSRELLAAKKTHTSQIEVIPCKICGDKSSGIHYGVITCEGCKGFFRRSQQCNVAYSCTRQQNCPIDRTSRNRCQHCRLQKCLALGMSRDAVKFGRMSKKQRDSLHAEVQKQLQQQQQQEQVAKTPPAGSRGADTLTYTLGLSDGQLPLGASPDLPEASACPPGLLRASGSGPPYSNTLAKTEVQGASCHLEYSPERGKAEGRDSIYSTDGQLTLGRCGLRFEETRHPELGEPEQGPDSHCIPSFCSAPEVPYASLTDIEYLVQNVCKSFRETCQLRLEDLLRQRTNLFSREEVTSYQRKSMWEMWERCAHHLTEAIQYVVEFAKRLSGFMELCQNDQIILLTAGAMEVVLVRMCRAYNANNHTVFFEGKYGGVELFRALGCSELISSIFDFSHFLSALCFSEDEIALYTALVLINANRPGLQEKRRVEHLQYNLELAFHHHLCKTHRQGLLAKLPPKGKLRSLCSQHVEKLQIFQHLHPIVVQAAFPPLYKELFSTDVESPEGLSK
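Luciferase reporter read in Schneider cells carrying Gal4-RORγ (mouse) and UAS-Photinus luciferase; cells given compound 1 h before 700 uM copper sulfate induction, then incubated 20 h at ambient temperature.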
IL1B secr inh – inhibitors of inflammasome signaling (IL-1 beta secretion); activity change, % at 57.5 µM; THP-1 LPS/ATP IL-1B secretion, AlphaLISA, 16 h; active compounds read low; 4.7% of 360,000 active; in the data active means activity change below about -50%; inconclusive means mostly about -30% to -49%
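THP-1 cells pretreated 1 hr with compounds (up to 57.5 uM final), then stimulated with LPS (250 ng/mL final) plus ATP (1.25 mM final); secreted IL-1B measured by AlphaLISA after 16 hr, decreased signal indicating inhibition.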
ELG1 repair inh – blocks ELG1-dependent DNA repair in HEK293T cells; HEK293T ELG1-luciferase reporter, luminescence, 16 h; DNA damage induced by 5-fluorouridine; Potency, µM (doses to about 46.1 µM), actives largely listed as inhibitors; 2.3% of 330,000 active; AID 504467; further: nearly all actives have a fitted effect of over 55% in size
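In this reporter screen, reduction of luminescence relative to DMSO vehicle indicated activity. Compounds and 5-fluorouridine were added together to 2,000 cells per well, incubated for 16 hr at 37 °C, then developed with ONE-Glo.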
DT40 TDP1 CPT – growth inhibition of DT40 Tdp1-/-;hTDP1 cells with camptothecin (screen for TDP1 inhibitors) | chicken DT40 Tdp1-/-;hTDP1 cells + 20 nM CPT, ATP luminescence, 48 h | Potency, µM (titrated, usually from 46.2 µM), most hits filed as inhibitors | 12% of 420,000 active | AID 686979; further: nearly all actives have a fitted effect of over 55% in size
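Chicken DT40 Tdp1-/- cells complemented with human TDP1, 400 cells/well, exposed to compounds plus 20 nM camptothecin for at least 48 h at 37 C; viability read as ATP content by CellTiter-Glo luminescence.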
VP16 counter – inhibits Gal4-VP16 luciferase reporter, ROR gamma counter-screen. Potency, µM (highest dose often 53.6 µM), actives largely listed as inhibitors. 3.5% of 310,000 active. Drosophila S2 Gal4-VP16 UAS-luciferase, luminescence, 20 h;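 further: Gal4-VP16 expression switched on by copper sulfate through the metallothionein promoter; nearly all actives have a fitted effect of over 50% in size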
A number is an active result; [ ] = another dose, or the depositor's remark. Only some compounds are listed: those with a hit (about 21% of all), similar ones and a draw of the others. Unless noted, the call rests on the fitted dose curve; in most records, active means well fitted curve in the direction sought with a large enough effect; inconclusive means small, poorly fitted or top-dose-only effect, or another doubt; inactive means no such curve, though single readings can be large; an effect the other way counts as inactive or inconclusive.

Results for CCOC(=O)N1CCC(NC(=O)c2cc(C(=O)Nc3cccc(C(F)(F)F)c3)ccc2CO)CC1 ?
TDP1 cell noCPT: 3.3µM; RORg inh: inconclusive; IL1B secr inh: inactive; ELG1 repair inh: 8.2µM; DT40 TDP1 CPT: 5.2µM; VP16 counter: inconclusive

How did Cc1cc(Cl)c(S(=O)(=O)N2CCN(c3ccc(F)cc3)CC2)cc1OCC(N)=O do in these assays?
TDP1 cell noCPT: inactive; RORg inh: inactive; IL1B secr inh: inactive; ELG1 repair inh: inconclusive; DT40 TDP1 CPT: inactive; VP16 counter: inactive

Results for COc1ccccc1-c1cc2nc(NCCOc3ccccc3)ccn2n1 ?
TDP1 cell noCPT: 16µM; IL1B secr inh: inactive; DT40 TDP1 CPT: 18µM

How did CC(C)CCNC(=O)C1CCC(Cn2c(=O)c3sccc3n(CC(=O)NC(C)C)c2=O)CC1 (stereo not drawn) do in these assays?
TDP1 cell noCPT: inconclusive; DT40 TDP1 CPT: inactive

Results for CCOc1ccc(S(=O)(=O)NCc2cccnc2)cc1C ?
TDP1 cell noCPT: inactive; RORg inh: inactive; IL1B secr inh: inactive; ELG1 repair inh: inconclusive; DT40 TDP1 CPT: inactive; VP16 counter: inactive

What do the screens show for `CS(=O)(=O)c1ccc(Nc2nc(C(N)COCc3ccccc3)cs2)cc1` (stereo not drawn)?
TDP1 cell noCPT: 21µM; IL1B secr inh: inactive; DT40 TDP1 CPT: 21µM

How did Cc1ccc([N+](=O)[O-])cc1NC(=S)NC(=O)c1cccs1 do in these assays?
TDP1 cell noCPT: inactive; RORg inh: inactive; IL1B secr inh: inactive; ELG1 repair inh: inactive; DT40 TDP1 CPT: inactive; VP16 counter: inactive

How did CCNC(=S)N1CCN(C(c2ccccc2)c2ccccc2)CC1 do in these assays?
TDP1 cell noCPT: inconclusive; RORg inh: inactive; IL1B secr inh: inactive; ELG1 repair inh: inconclusive; DT40 TDP1 CPT: inconclusive; VP16 counter: inactive

What do the screens show for `CCCCNC(=O)c1cc(-c2ccc(OC)cc2)on1`?
TDP1 cell noCPT: inactive; RORg inh: inactive; IL1B secr inh: inactive; ELG1 repair inh: inconclusive; DT40 TDP1 CPT: inactive; VP16 counter: inactive

What do the screens show for `Cn1c(C(=O)N2CCC(C(=O)N3CCOCC3)CC2)cc2sccc21`?
TDP1 cell noCPT: inactive; RORg inh: inactive; IL1B secr inh: inactive; ELG1 repair inh: inactive; DT40 TDP1 CPT: inactive; VP16 counter: inactive

How did CCCCN(C(=O)CSc1nnc(-c2ccc(OC)cc2)n1CC)c1c(N)n(Cc2ccccc2)c(=O)[nH]c1=O do in these assays?
TDP1 cell noCPT: inactive; RORg inh: inactive; IL1B secr inh: -60; ELG1 repair inh: inconclusive; DT40 TDP1 CPT: inactive; VP16 counter: inactive

What do the screens show for `Cn1nnc(NC(=O)c2ccc(C(C)(C)C)cc2)n1`?
TDP1 cell noCPT: inactive; RORg inh: inconclusive; IL1B secr inh: inactive; ELG1 repair inh: inconclusive; DT40 TDP1 CPT: inactive; VP16 counter: inactive

How did Cc1ccc(S(=O)(=O)N2CCCCC2)cc1C(=O)Nc1ccc(N2CCOCC2)cc1 do in these assays?
TDP1 cell noCPT: 12.6µM; RORg inh: inconclusive; IL1B secr inh: inactive; ELG1 repair inh: inactive; DT40 TDP1 CPT: inconclusive; VP16 counter: inactive

What do the screens show for `NC(=S)N/N=C/c1c[nH]c2ccccc12`?
TDP1 cell noCPT: inactive; RORg inh: 2.5µM; IL1B secr inh: inactive; ELG1 repair inh: inactive; DT40 TDP1 CPT: inactive; VP16 counter: inconclusive

What do the screens show for `COc1cc(CNC2CCCC2)cc(Cl)c1OCc1ccc(F)cc1`?
TDP1 cell noCPT: 14.6µM; RORg inh: inconclusive; IL1B secr inh: inconclusive; ELG1 repair inh: inactive; DT40 TDP1 CPT: inconclusive; VP16 counter: inactive

What do the screens show for `COc1ccc(OC)c(/C=C/C(=O)c2ccc(Cl)cc2)c1`?
TDP1 cell noCPT: inconclusive; RORg inh: inconclusive; IL1B secr inh: -89; ELG1 repair inh: inactive; DT40 TDP1 CPT: 18µM; VP16 counter: inactive

What do the screens show for `O=C1CNC(=S)N1c1nc(-c2ccccc2)cs1`?
TDP1 cell noCPT: inactive; RORg inh: 3.2µM; IL1B secr inh: inactive; ELG1 repair inh: inconclusive; DT40 TDP1 CPT: inactive; VP16 counter: inconclusive

Results for COc1ccc(N2CCN(Cc3nc4c(c(=O)[nH]c(=O)n4C)n3Cc3ccccc3F)CC2)cc1 ?
TDP1 cell noCPT: inactive; DT40 TDP1 CPT: inactive

Results for CCOC(=O)N1CCN(C(=O)CCCCn2c(=S)[nH]c3ccsc3c2=O)CC1 ?
TDP1 cell noCPT: inconclusive; RORg inh: inconclusive; IL1B secr inh: inactive; ELG1 repair inh: inactive; DT40 TDP1 CPT: inactive; VP16 counter: inactive

Results for COC(=O)C1=C(COc2ccccc2)NC(=O)NC1c1ccc2ccccc2c1 (stereo not drawn) ?
TDP1 cell noCPT: 23µM; IL1B secr inh: inactive; DT40 TDP1 CPT: inconclusive

How did Cc1cccc(NC(=O)CSc2nc(C)c(CC(=O)c3ccc(Br)cc3)c(C)c2C#N)c1C do in these assays?
TDP1 cell noCPT: 15µM; RORg inh: inactive; IL1B secr inh: inactive; ELG1 repair inh: inactive; DT40 TDP1 CPT: 13µM; VP16 counter: inactive

Results for O=C(N/N=C/c1cn(-c2ccccc2)nc1-c1ccc(F)cc1)c1ccc2c(c1)OCO2 ?
TDP1 cell noCPT: 18.4µM; RORg inh: 2.24µM; IL1B secr inh: inconclusive; ELG1 repair inh: inconclusive; DT40 TDP1 CPT: inconclusive; VP16 counter: inconclusive

How did COc1ccccc1-n1nnnc1SCC(=O)NCC1(N2CCOCC2)CCCCC1 do in these assays?
TDP1 cell noCPT: inactive; IL1B secr inh: inactive; ELG1 repair inh: inactive; DT40 TDP1 CPT: inconclusive

What do the screens show for `C=CCOc1cc(Cl)ccc1C(=O)NCCN(CC)CC`?
TDP1 cell noCPT: inactive; DT40 TDP1 CPT: inactive

What do the screens show for `CN(CC(=O)NC1CCN(Cc2ccccc2)CC1)S(=O)(=O)c1ccc(Br)s1`?
TDP1 cell noCPT: inconclusive; RORg inh: inactive; IL1B secr inh: inactive; ELG1 repair inh: inconclusive; DT40 TDP1 CPT: inconclusive; VP16 counter: inactive

How did O=C1Nc2c(c(=O)[nH]c(=O)n2-c2ccc(Cl)cc2)C1(NS(=O)(=O)c1ccccc1)C(F)(F)F (stereo not drawn) do in these assays?
TDP1 cell noCPT: inactive; DT40 TDP1 CPT: inactive

What do the screens show for `CN(CC(=O)O)c1ccc(C=O)cc1`?
TDP1 cell noCPT: inactive; DT40 TDP1 CPT: inactive

Results for COc1cc(C)ccc1OCc1cc(C(=O)N2CCCCCCC2)no1 ?
TDP1 cell noCPT: inactive; RORg inh: inactive; IL1B secr inh: inactive; ELG1 repair inh: inconclusive; DT40 TDP1 CPT: inactive; VP16 counter: inactive

How did O=C(NCCc1ccccc1)C1Cc2c(-c3ccccc3)ccnc2O1 (stereo not drawn) do in these assays?
TDP1 cell noCPT: inconclusive; IL1B secr inh: inactive; DT40 TDP1 CPT: inconclusive

How did CCOC(=O)COc1ccc2c(C)c(CCN(CC)CC)c(=O)oc2c1 do in these assays?
TDP1 cell noCPT: inactive; DT40 TDP1 CPT: inactive
